High-throughput results (PubChem BioAssay)
HIF activator = HIF pathway transcriptional activators, primary screen, cell-based, U2OS HRE-luciferase, luminescence | U2OS HRE-luciferase reporter; normalized: DMSO 0%, desferrioxamine 100% | activation, % at 7.5 µM (by protocol) | hit rate 0.32% among 300,000 | AID 1910, 2009;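 active = mean activation of at least 10% of the iron chelator positive control signal, with at least half of replicates also reaching 10%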
Jurkat NFkB inh = inhibitors of induced NF-kB luciferase reporter, primary screen, TCR NF-kB activation inhibitor project, cell-based, luminescence, uHTS | hit rate 0.53% among 330,000 | inhibition, % at 4 µM | Jurkat, PMA/ionomycin-induced NF-kB luciferase reporter; in the data active = inhibition above about 50%
F508del corr = F508del CFTR correction, initial screen, CFBE line, single point; CFBE cells, YFP halide quenching; stimulated with forskolin plus potentiator P3; % fluorescence drop versus neutral controls; hit rate 0.36% among 350,000; AID 720511, 2013; activity (quench increase), % at 7.58 µM;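 active = mean added fluorescence quench of at least 8% versus neutral control, with both replicates also reaching 8%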;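 also: cells transiently co-express mutant CFTR-F508del with the halide-sensitive YFP; corrector assay measuring rescue of mutant channel to the surface after 24 h compound exposure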
697 NFkB inh = inhibitors of PMA/ionomycin-induced NF-kB reporter, 697 cells, primary screen, B-cell NF-kB inhibitor project, cell-based, luminescence, uHTS. 697 B-cell NF-kB luciferase reporter, 16 h. inhibition, % at 4 µM. hit rate 0.33% among 330,000. AID 435022, 2010; in the data active = inhibition above about 35%
Jurkat NFkB conf = PMA/ionomycin-induced NF-kB reporter inhibitors, Jurkat retest, confirmation, T-cell NF-kB inhibitor project, cell-based, luminescence, single concentration | Jurkat NF-kB luciferase, 16 h | shares compounds with Jurkat NFkB inh | hit rate 27% among 2,700 | inhibition, % at 4 µM;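 active = inhibition reaching about 45% at 4 µM in either replicate, limit read from the data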
Each line names hits and unclear results; the compound was inactive in the other large screens (follow-up assays come after a bar, where shown). Shown are actives, neighbours in structure and some others; about 0.93% of the full set was active somewhere.

Cc1c(C)c2ccc(OCC(=O)Nc3ccccn3)c(C)c2oc1=O	Jurkat NFkB inh 91 | Jurkat NFkB conf 94
COc1ccc(OC)c2sc(N3CCc4ccccc4C3)nc12	none
CNC[C@@H]1Oc2ccc(NC(=O)Nc3ccccc3)cc2C(=O)N([C@H](C)CO)C[C@@H]1C	none (no result: HIF activator, Jurkat NFkB inh, 697 NFkB inh)
COC(=O)[C@H]1[C@H](CO)[C@H]2Cn3c(ccc(-c4ccncc4)c3=O)[C@H]2N1CC1CCCC1	none (no result: HIF activator, Jurkat NFkB inh, 697 NFkB inh)
O=C1CC(c2ccccc2Br)c2cc3c(cc2N1)CCC3 (stereo not drawn)	Jurkat NFkB inh 55 (no result: F508del corr) | Jurkat NFkB conf inactive
COc1cc(/C=N/n2cnc3c(sc4nc(C)cc(C)c43)c2=O)ccc1O	none (no result: F508del corr)
Cc1ccc(NC(=O)Nc2ccnc(-c3cccnc3)n2)cc1	Jurkat NFkB inh 62 | Jurkat NFkB conf 47
COc1ccc(OCC(=O)Nc2ccc(OC)c(S(=O)(=O)N3CCCCC3)c2)cc1	Jurkat NFkB inh 50 | Jurkat NFkB conf inactive
COc1nc(-c2cccs2)cc(-c2ccc(C)cc2)c1C#N	Jurkat NFkB inh 57 (no result: F508del corr) | Jurkat NFkB conf inactive
O=C(C[C@H]1C=C[C@@H](NC(=O)Cc2ccccn2)[C@@H](CO)O1)NCCCN1CCOCC1	none (no result: HIF activator, Jurkat NFkB inh, 697 NFkB inh)
CO[C@@H]1CN(C)C(=O)c2ccc(NC(=O)C3CC3)cc2OC[C@H](C)N(C(=O)C2CCOCC2)C[C@@H]1C	none (no result: HIF activator, Jurkat NFkB inh, 697 NFkB inh)
O=C(COc1ccc(Br)cc1CO)Nc1ccc(S(=O)(=O)N2CCCC2)cc1	none (no result: HIF activator)
Oc1cc(Nc2ccccc2)cc2cccnc12	none (no result: HIF activator)
O=C(/C=C/c1ccc(Cl)cc1Cl)c1nc2ccccc2[nH]1	none (no result: F508del corr)
C[C@@H]1CCCCO[C@@H](CN(C)C(=O)c2ccccc2)[C@H](C)CN([C@H](C)CO)C(=O)c2cc(NC(=O)CCCN(C)C)ccc2O1	none (no result: HIF activator, Jurkat NFkB inh, 697 NFkB inh)
COc1ccc(C(=O)CCNc2ccc(F)cc2)cc1	HIF activator 14, Jurkat NFkB inh 70 | Jurkat NFkB conf inactive
COc1ccc(-c2c(C#N)c(N)nc3c2CCc2ccccc2-3)cc1OC	Jurkat NFkB inh 67 (no result: F508del corr) | Jurkat NFkB conf inactive
COc1cc2sc3ccc(-c4ccc(N(C)C)nc4)cc3c(=O)c2cc1OC	none | Jurkat NFkB conf inactive
CC(C)NC(=O)N(C)C[C@@H]1Oc2ccc(NC(=O)CCC(F)(F)F)cc2C(=O)N([C@H](C)CO)C[C@H]1C	none (no result: HIF activator, Jurkat NFkB inh, 697 NFkB inh)
COc1ccc2c3c(n(C)c2c1)[C@H](CO)NCC31CCN(S(=O)(=O)c2ccccc2)CC1	none (no result: HIF activator, Jurkat NFkB inh, 697 NFkB inh)
CCCCC(=O)NC(c1ccc(C(C)C)cc1)c1ccc2cccnc2c1O (stereo not drawn)	HIF activator 103, Jurkat NFkB inh 61 | Jurkat NFkB conf 82
C[C@@H]1CN([C@H](C)CO)C(=O)c2cc(C#CCN(C)C)cnc2O[C@@H]1CN(C)C(=O)c1cccnc1	none (no result: HIF activator, Jurkat NFkB inh, 697 NFkB inh)
CNC[C@H]1OCCCC[C@@H](C)Oc2ccc(NS(=O)(=O)c3ccc(OC)cc3)cc2C(=O)N([C@@H](C)CO)C[C@@H]1C	none (no result: HIF activator, Jurkat NFkB inh, 697 NFkB inh)
CC(C)(C)C(=O)N/C(N)=N/c1nc2ccccc2o1	none | Jurkat NFkB conf inactive
CCOc1ccc(/C=N/Nc2cc(N3CCOCC3)ncn2)c(O)c1	none (no result: HIF activator, Jurkat NFkB inh, 697 NFkB inh)
COc1ccc2c3c(n(C)c2c1)[C@@H](CO)N(C(=O)Nc1ccc(F)cc1)CC31CCN(S(=O)(=O)c2cn(C)cn2)CC1	none (no result: HIF activator, Jurkat NFkB inh, 697 NFkB inh)
O=C(CCCN1C(=O)/C(=C/c2ccccc2Cl)SC1=S)NNC(=O)c1cccnc1	none
CO[C@H]1CN(C)C(=O)c2ccc(NC(C)=O)cc2OC[C@@H](C)N(S(=O)(=O)c2cn(C)cn2)C[C@@H]1C	none (no result: HIF activator, Jurkat NFkB inh, 697 NFkB inh)
COc1ccc2c(Cn3cnc4cc([N+](=O)[O-])ccc4c3=O)cc(=O)oc2c1	Jurkat NFkB inh 70 (no result: F508del corr) | Jurkat NFkB conf inactive
Cc1ccc2nc(SCC(=O)Nc3cc(C(F)(F)F)ccc3N3CCOCC3)[nH]c2c1	Jurkat NFkB inh 52 (no result: F508del corr) | Jurkat NFkB conf 56
C=CCN1C(=O)C2C(C(=O)NCc3ccccc3)C3C=CC2(O3)C1C(=O)NC(C)(C)C (stereo not drawn)	none (no result: F508del corr)
O=C1C(=C2SCCCS2)CC/C1=C\c1ccc(F)cc1	none (no result: F508del corr)
O=C1CC(c2cc(Br)ccc2F)c2cc3c(cc2N1)CCC3 (stereo not drawn)	Jurkat NFkB inh 73 | Jurkat NFkB conf 48
